Reference: PubChem BioAssay (EPA / NIEHS)
“And” between values parts separate entries of the source, which are not always exact repeats. Equal entries are not always repeated. Some structures have more than one record in an assay (separate samples or runs), and their calls can disagree. The source made the active and inactive calls. Rule for the calls: active = hit-call score of the fitted dose curve at least 0.9, where 1 is the maximum; inactive = score below 0.9.

Assay: BSK_hDFCGF_SRB: Viability Assessment in the BioMAP Diversity Plus: hDFCGF Assay (AID 2283061);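 note: cells exposed to compound for 24 h before the read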
Conditions: primary human foreskin fibroblasts
Description: BSK_hDFCGF is a cell-based, multiplexed-readout assay that uses foreskin fibroblast, a human skin primary cell, with measurements taken at 24 hours after chemical dosing in a 96-well plate.BSK_hDFCGF_SRB is an assay component measured in the BSK_hDFCGF assay. It measures 0.1% sulforhodamine related to cell death using Sulforhodamine staining technology.Data from the assay component BSK_hDFCGF_SRB was analyzed into 1 assay endpoint. This assay endpoint, BSK_hDFCGF_SRB, was analyzed with bidirectional fitting relative to DMSO as the negative control and baseline of activity. Using a type of viability reporter, gain or loss-of-signal activity can be used to understand changes in the signaling. Furthermore, this assay endpoint can be referred to as a primary readout, because this assay has produced multiple assay endpoints where this one serves a signaling function. To generalize the intended target to other relatable targets, this assay endpoint is annotated to the cell morphology intended target family, where the subfamily is cell conformation.
The levels of cell surface (or secreted, indicated by the prefix "s") biomarker endpoints were measured by ELISA. Overt cytotoxicity to cells in confluent adherent cultures (all systems other than the BT system) was assessed by measuring total protein levels using sulforhodamine B (SRB) staining in parallel cultures at the time of biomarker measurements, indicated as SRB endpoints. For proliferation assays for adherent cell types, individual cell types are cultured at sub-confluence and relative cell numbers quantified by SRB staining at time points optimized for each system (48 h: 3C and CASM3C systems; 72 h: BT and HDF3CGF systems; 96 h: SAg system). SRB was performed by staining cells with 0.1% SRB after fixation with 10% TCA and reading wells at 560 nm.Viability and proliferation of PBMC (T cells) was quantified by Alamar Blue reduction for the SAg and BT systems. For PBMC viability (referred to as PBMC Cytotoxicity within the assay endpoint names), cells were plated (75,000/well in a 96-well plate) and then chemical samples added for 1 h before addition of activators, SEB and TSST-1 (20 ng/mL final concentration each). Cells were incubated for 90 h. Then, Alamar Blue (20 uL/well) (Invitrogen, Cat DAL1100) was added for 6 h, and the plates were read with a fluorescence microplate reader at 546/580 nm (excitation/emission). For PBMC proliferation, cells were plated and activated as above but incubated for only 16 h prior to addition of Alamar Blue. Plates were read after 6 h.
With `CCN(CC)c1ccc2c(c1)Oc1cc(N(CC)CC)ccc1C21OC(=O)c2ccccc21` the outcome was “inactive”. In the case of `OCC(F)(F)C(F)(F)C(F)(F)CO`, the outcome was “inactive”. With `NC(O)(C(F)(F)F)C(F)(F)F` the outcome was “inactive”. For `OCC(O)CC(F)(F)C(F)(F)C(F)(F)C(F)(F)F` (stereo not given), the outcome was “inactive”. For `FC(F)(F)C(F)(F)C(F)(F)C(F)(F)C(F)(F)C(F)(F)CC[Si](Cl)(Cl)Cl`, the outcome was “inactive”. With `C=C(C)C(=O)OCC(F)(F)C(F)(F)C(F)(F)C(F)F` the outcome was “inactive”. In the case of `O=C=Nc1cccc2c(N=C=O)cccc12`, the outcome was “inactive”. In the case of `O=S(=O)(Cl)C(F)(F)C(F)(F)C(F)(F)C(F)(F)C(F)(F)C(F)(F)C(F)(F)C(F)(F)F`, the outcome was “inactive”. With `Nc1cc([N+](=O)[O-])cc(Cl)c1O` the outcome was “inactive”. For `O=C(Cl)C(F)(F)C(F)(F)C(F)(F)C(F)(F)C(F)(F)C(F)(F)F`, the outcome was “inactive”. In the case of `O=C(O)C(F)(F)C(F)(F)C(F)(F)OC(F)(F)F`, the outcome was “inactive”. For `CNS(=O)(=O)C(F)(F)C(F)(F)C(F)(F)C(F)(F)C(F)(F)C(F)(F)C(F)(F)C(F)(F)F`, the outcome was “inactive”. With `CCN(CCO)S(=O)(=O)C(F)(F)C(F)(F)C(F)(F)C(F)(F)C(F)(F)C(F)(F)C(F)(F)C(F)(F)F` the AC50 was 21.9 µM (active) and 2.95 µM (active). In the case of `O=C=NCc1cccc(CN=C=O)c1`, the outcome was “inactive”. In the case of `C=CC(=O)OCC(F)(F)C(F)(F)C(F)(F)C(F)(F)C(F)(F)C(F)(F)C(F)(F)C(F)F`, the outcome was “inactive”. For `NC(=O)C(F)(F)C(F)(F)C(F)(F)C(F)(F)C(N)=O`, the outcome was “inactive”. With `O=S(=O)(O)CCC(F)(F)C(F)(F)C(F)(F)C(F)(F)C(F)(F)C(F)(F)C(F)(F)C(F)(F)F` the AC50 was 54.3 µM (active) and 24.7 µM (active). In the case of `CCN=C1C=CC(=C(c2ccc(N(CC)CC)cc2)c2ccc(N(CC)CC)cc2)c2ccccc21`, the outcome was “inactive” and the AC50 was 0.331 µM (active). With `O=C(c1ccccc1)c1ccc(O)cc1O` the outcome was “inactive”. In the case of `CCN(CC)c1ccc(C=O)cc1`, the outcome was “inactive”. In the case of `NCC(F)(F)C(F)(F)C(F)(F)C(F)(F)C(F)(F)C(F)(F)F`, the outcome was “inactive”. With `C=CC(=O)OCCC(F)(F)C(F)(F)C(F)(F)C(F)(F)F` the AC50 was 8.28 µM (active) and the outcome was “inactive”. In the case of `Brc1nc2ccccc2s1`, the outcome was “inactive”. For `CCN(CC)c1ccc(C=O)c(O)c1`, the outcome was “inactive”. In the case of `OCC(F)(F)C(F)(F)C(F)(F)C(F)(F)C(F)(F)C(F)(F)CO`, the outcome was “inactive”. For `FC(F)(F)C(F)(F)C(F)(F)CC1CO1` (stereo not given), the outcome was “inactive”. In the case of `O=C(O)C(F)(F)C(F)(F)C(F)(F)C(F)(F)C(F)(F)C(F)(F)C(F)F`, the outcome was “inactive”. In the case of `O=C1C=CC(=O)N1c1ccc(Cc2ccc(N3C(=O)C=CC3=O)cc2)cc1`, the AC50 was 1.91 µM (active). With `O=C(Cl)C(F)(F)C(F)(F)C(F)(F)C(F)(F)C(F)(F)C(F)(F)C(F)(F)F` the outcome was “inactive”. For `C[Si](Cl)(Cl)CCC(F)(F)C(F)(F)C(F)(F)C(F)(F)C(F)(F)C(F)(F)F`, the outcome was “inactive”. In the case of `CN(C(=O)C(F)(F)C(F)(F)C(F)(F)F)[Si](C)(C)C`, the outcome was “inactive”. In the case of `OCC(F)(F)C(F)(F)C(F)(F)C(F)(F)C(F)(F)C(F)(F)C(F)(F)C(F)(F)CO`, the AC50 was 38.3 µM (active) and 54.8 µM (active). In the case of `OCCCC(F)(F)C(F)(F)C(F)(F)C(F)(F)C(F)(F)C(F)(F)C(F)(F)C(F)(F)F`, the AC50 was 9.4 µM (active) and 6.19 µM (active). For `NC(=O)C(F)(F)C(F)(F)C(F)(F)F`, the outcome was “inactive”. In the case of `FC(F)(F)C(F)(F)C(F)(F)C(F)(F)C(F)(F)C(F)(F)C(F)(F)CCI`, the outcome was “inactive”. With `Cc1cc(C)c(O)c(C(C)(C)C)c1` the AC50 was 35.2 µM (active). For `O=C(O)CCC(F)(F)C(F)(F)C(F)(F)C(F)(F)C(F)(F)C(F)(F)C(F)(F)F`, the AC50 was 2.25 µM (active) and the outcome was “inactive”.
